# Experimental data published in the supplement of paper PMC10646978.
# ± gives the standard deviation.
# System: RAW-Dual (murine macrophage reporter line)
# Assay: NF-kB reporter (SEAP) activity fold change vs agonist alone; higher = enhanced NF-kB activity
# Conditions: modulator concentration 10 µM; agonist: CpG ODN 1826 0.5 ug/mL
# In short: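 Compound reached 10 μM final in each well by pin transfer, onto RAW-Dual murine macrophage reporter cells seeded at 50 000 per well in 384-well plates. After 1 hour at 37 °C, the cells were stimulated overnight with a PRR agonist. SEAP in the supernatant was read with QUANTI-Blue at 620 nm absorbance for NF-κB, and Lucia luciferase was read with QUANTI-Luc luminescence for IRF. Each signal was turned into fold change against the mean agonist-only control on the same plate, and two replicate plates were averaged with propagated errors.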
row,SMILES,NF-kB reporter
1,COC(=O)C1C(=O)C(=CNc2ccccc2O)C(=O)CC1(C)C (stereo not given),1.66 ± 0.29
2,Cc1cc(OCCCOc2cccc3cccnc23)ccc1Cl,0.752 ± 0.06
3,CN(C)CCOC(c1ccccc1)c1ccccc1.Cl,1.12 ± 0.16
4,O=C(Nc1cccnc1)c1ccc(OC2CCOCC2)nc1,1.08 ± 0.37
5,CCOC(=O)C1=CC2(CC)CCCN3CCc4c(n1c1ccccc41)C32 (stereo not given),0.79 ± 0.061
6,CCOC(=O)C1=C(C)NC(C)=C(C(=O)OCC)C1c1ccc(F)cc1,0.796 ± 0.067
7,CC12CCC3c4ccc(O)cc4CCC3C1CC(O)C2O (stereo not given),1.17 ± 0.28
8,COC(CNS(=O)(=O)c1ccccc1Cl)c1cccc(F)c1 (stereo not given),1.21 ± 0.074
9,CN(C)CCC=C1c2ccccc2Sc2ccc(Cl)cc21.Cl,0.333 ± 0.095
10,CCCc1cc(=O)oc2cc(OCC(=O)OC)c(Cl)cc12,1.1 ± 0.09
11,CCOC(=O)c1ccccc1NC(=O)CN(c1cc(Cl)ccc1OC)S(C)(=O)=O,1.02 ± 0.15
12,Cc1c(OCC(F)(F)F)ccnc1CS(=O)c1nc2ccccc2[nH]1 (stereo not given),1 ± 0.16
13,COc1cc2c3cc1Oc1cc(ccc1O)OC1c4c(cc(OC)c(O)c4Oc4ccc(cc4)CC3N(C)CC2)CCN1C (stereo not given),0.191 ± 0.011
14,Cc1nc(Nc2ncc(C(=O)Nc3c(C)cccc3Cl)s2)cc(N2CCN(CCO)CC2)n1.O,1.55 ± 0.37
15,COc1cccc(CCc2ccccc2OCC(CN(C)C)OC(=O)CCC(=O)O)c1.Cl (stereo not given),0.428 ± 0.063
16,Nc1ccc(S(N)(=O)=O)cc1,1.1 ± 0.094
17,N#Cc1nc(-c2ccc(COc3ccccc3)o2)oc1N1CCCCC1,1.07 ± 0.06
18,O=C1OCCN1C1CCN(C(=O)C2(c3ccc(F)cc3)CC2)C1 (stereo not given),0.862 ± 0.094
19,Cl.O=C1Cc2cc(CCN3CCN(c4nsc5ccccc45)CC3)c(Cl)cc2N1,0.0947 ± 0.013
20,COc1ccc(CNC(=O)NCC#CCOc2cccc(C(F)(F)F)c2)cc1OC,1.07 ± 0.11

row,SMILES,NF-kB reporter
1,CS(=O)(=O)N(CC(=O)Nc1ccccc1Br)c1ccc(Cl)c(C(F)(F)F)c1,0.796 ± 0.13
2,CN(C)CCCN(C(=O)Cc1ccc(F)cc1)c1nc2ccc(Cl)cc2s1.Cl,0.447 ± 0.029
3,CC1CN(Cc2ccccn2)CCC1=O (stereo not given),0.988 ± 0.11
4,C[C@@H](O[C@H]1OCCN(Cc2n[nH]c(=O)[nH]2)[C@H]1c1ccc(F)cc1)c1cc(C(F)(F)F)cc(C(F)(F)F)c1,0.545 ± 0.086
5,c1ccc(-c2ccc(C(c3ccccc3)n3ccnc3)cc2)cc1 (stereo not given),0.825 ± 0.097
6,CC(C)(C)NC[C@H](O)COc1nsnc1N1CCOCC1.O=C(O)/C=C\C(=O)O,1.19 ± 0.2
7,Cc1cccc(NC(=O)Cc2nnc(NC(=O)Nc3ccc(F)cc3)s2)c1,1.02 ± 0.11
8,Cc1ccc(C2(c3ccc(C)cc3)CC2C(=O)Nc2cccnc2)cc1 (stereo not given),0.883 ± 0.061
9,O=[N+]([O-])c1ccc(CSc2nc3ccccc3[nH]2)cc1,0.971 ± 0.076
10,O=C(Nc1cc2c(cc1Cl)OCCO2)c1cc(Cl)ccc1O,0.882 ± 0.068
11,O=C(NCCCO)C(=O)Nc1ccccc1F,0.815 ± 0.07
12,CC12CC3CC(C)(C1)CC(N)(C3)C2 [Prestw-978],0.916 ± 0.073
13,COc1ccc(N(CC(=O)NCCSCc2cccc(Cl)c2)S(C)(=O)=O)cc1Cl,0.917 ± 0.073
14,Cc1cnc2c(c1NCCCO)c(=O)n(C)c(=O)n2C,1.1 ± 0.1
15,CN(C)CCC=C1c2ccccc2C=Cc2ccccc21.Cl,0.43 ± 0.079
16,Cc1cn2c(nc1=O)OC1C(O)C(CO)OC12 (stereo not given),1.01 ± 0.08
17,CC1(C)CC(=O)C2=C(C1)OC(N)=C(C#N)C21CCCCC1,1.01 ± 0.18
18,Cc1ccc(OCCCOc2cccc3cccnc23)c(Br)c1,0.998 ± 0.071
19,O=C(Cn1cnc([N+](=O)[O-])n1)Nc1cc(Oc2cccc(C(F)(F)F)c2)cc([N+](=O)[O-])c1,0.529 ± 0.043
20,COc1ccc(S(=O)(=O)N2CCC(c3ccccc3)S(=O)(=O)CC2)cc1Cl (stereo not given),0.831 ± 0.2

# Same assay, conditions: modulator concentration 10 µM; agonist: LPS 0.1 ug/mL
row,SMILES,NF-kB reporter
1,COC(=O)C1C(=O)C(=CNc2ccccc2O)C(=O)CC1(C)C (stereo not given),1.53 ± 0.13
2,Cc1cc(OCCCOc2cccc3cccnc23)ccc1Cl,1.02 ± 0.058
3,CN(C)CCOC(c1ccccc1)c1ccccc1.Cl,1.11 ± 0.089
4,O=C(Nc1cccnc1)c1ccc(OC2CCOCC2)nc1,0.97 ± 0.06
5,CCOC(=O)C1=CC2(CC)CCCN3CCc4c(n1c1ccccc41)C32 (stereo not given),0.928 ± 0.078
6,CCOC(=O)C1=C(C)NC(C)=C(C(=O)OCC)C1c1ccc(F)cc1,0.729 ± 0.059
7,CC12CCC3c4ccc(O)cc4CCC3C1CC(O)C2O (stereo not given),1.28 ± 0.075
8,COC(CNS(=O)(=O)c1ccccc1Cl)c1cccc(F)c1 (stereo not given),1.04 ± 0.078
9,CN(C)CCC=C1c2ccccc2Sc2ccc(Cl)cc21.Cl,0.862 ± 0.052
10,CCCc1cc(=O)oc2cc(OCC(=O)OC)c(Cl)cc12,0.967 ± 0.13
11,CCOC(=O)c1ccccc1NC(=O)CN(c1cc(Cl)ccc1OC)S(C)(=O)=O,1.09 ± 0.067
12,Cc1c(OCC(F)(F)F)ccnc1CS(=O)c1nc2ccccc2[nH]1 (stereo not given),0.915 ± 0.28
13,COc1cc2c3cc1Oc1cc(ccc1O)OC1c4c(cc(OC)c(O)c4Oc4ccc(cc4)CC3N(C)CC2)CCN1C (stereo not given),1.05 ± 0.064
14,Cc1nc(Nc2ncc(C(=O)Nc3c(C)cccc3Cl)s2)cc(N2CCN(CCO)CC2)n1.O,0.307 ± 0.025
15,COc1cccc(CCc2ccccc2OCC(CN(C)C)OC(=O)CCC(=O)O)c1.Cl (stereo not given),0.948 ± 0.3
16,Nc1ccc(S(N)(=O)=O)cc1,0.993 ± 0.069
17,N#Cc1nc(-c2ccc(COc3ccccc3)o2)oc1N1CCCCC1,1.24 ± 0.077
18,O=C1OCCN1C1CCN(C(=O)C2(c3ccc(F)cc3)CC2)C1 (stereo not given),0.907 ± 0.16
19,Cl.O=C1Cc2cc(CCN3CCN(c4nsc5ccccc45)CC3)c(Cl)cc2N1,1.06 ± 0.24
20,COc1ccc(CNC(=O)NCC#CCOc2cccc(C(F)(F)F)c2)cc1OC,1.07 ± 0.098

row,SMILES,NF-kB reporter
1,CS(=O)(=O)N(CC(=O)Nc1ccccc1Br)c1ccc(Cl)c(C(F)(F)F)c1,0.971 ± 0.076
2,CN(C)CCCN(C(=O)Cc1ccc(F)cc1)c1nc2ccc(Cl)cc2s1.Cl,0.503 ± 0.079
3,CC1CN(Cc2ccccn2)CCC1=O (stereo not given),0.993 ± 0.064
4,C[C@@H](O[C@H]1OCCN(Cc2n[nH]c(=O)[nH]2)[C@H]1c1ccc(F)cc1)c1cc(C(F)(F)F)cc(C(F)(F)F)c1,0.634 ± 0.031
5,c1ccc(-c2ccc(C(c3ccccc3)n3ccnc3)cc2)cc1 (stereo not given),0.893 ± 0.083
6,CC(C)(C)NC[C@H](O)COc1nsnc1N1CCOCC1.O=C(O)/C=C\C(=O)O,1.13 ± 0.43
7,Cc1cccc(NC(=O)Cc2nnc(NC(=O)Nc3ccc(F)cc3)s2)c1,1.03 ± 0.059
8,Cc1ccc(C2(c3ccc(C)cc3)CC2C(=O)Nc2cccnc2)cc1 (stereo not given),0.985 ± 0.076
9,O=[N+]([O-])c1ccc(CSc2nc3ccccc3[nH]2)cc1,0.87 ± 0.048
10,O=C(Nc1cc2c(cc1Cl)OCCO2)c1cc(Cl)ccc1O,0.902 ± 0.077
11,O=C(NCCCO)C(=O)Nc1ccccc1F,0.894 ± 0.045
12,CC12CC3CC(C)(C1)CC(N)(C3)C2 [Prestw-978],0.95 ± 0.092
13,COc1ccc(N(CC(=O)NCCSCc2cccc(Cl)c2)S(C)(=O)=O)cc1Cl,0.98 ± 0.065
14,Cc1cnc2c(c1NCCCO)c(=O)n(C)c(=O)n2C,1.01 ± 0.088
15,CN(C)CCC=C1c2ccccc2C=Cc2ccccc21.Cl,1.25 ± 0.15
16,Cc1cn2c(nc1=O)OC1C(O)C(CO)OC12 (stereo not given),1.02 ± 0.075
17,CC1(C)CC(=O)C2=C(C1)OC(N)=C(C#N)C21CCCCC1,0.866 ± 0.07
18,Cc1ccc(OCCCOc2cccc3cccnc23)c(Br)c1,1.01 ± 0.078
19,O=C(Cn1cnc([N+](=O)[O-])n1)Nc1cc(Oc2cccc(C(F)(F)F)c2)cc([N+](=O)[O-])c1,0.806 ± 0.097
20,COc1ccc(S(=O)(=O)N2CCC(c3ccccc3)S(=O)(=O)CC2)cc1Cl (stereo not given),1.08 ± 0.082
